Most compounds without a hit are left out; they make up all but 0.45% or so of the library.
LGR2 antag = blocks bursicon-induced cAMP signaling via Drosophila LGR2; AID 720647; inhibition, % at 9.99 µM; hit rate 0.35% among 380,000; HEK293 LGR2, CRE-luciferase, bursicon-stimulated, 4 h;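 active = drop in luminescence signal, shown as inhibition above about 50% in the replicate tests, limit read from the data, passing the limit was not always enough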;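 also: agonist challenge used bursicon conditioned medium at about half maximal strength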
NCOA1 inh = inhibitors of human steroid receptor coactivator 1 (SRC1). HEK293 GAL4-SRC1 luciferase reporter, luminescence. Q15788. AID 588354. inhibition, % at 3.6 µM. hit rate 0.12% among 360,000;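 active = inhibition above the campaign mean plus 3 SD, with each screening campaign given its own cutoff, cut at about 60% in these data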;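 also: 0% = DMSO treated cells and 100% = gossypol at 36 µM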
NR5A2 inv ag = suppresses constitutive activity of human LRH-1. inhibition, % at 3.6 µM. HEK293T StAR-luciferase reporter, LRH-1 transfected, 24 h. hit rate 0.13% among 360,000. AID 602396;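 active = inhibition above the mean inhibition of all tested compounds plus 3 SD, cut at about 73% in these data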;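 also: 0% = DMSO wells and 100% = reporter-only cells lacking LRH-1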
NCOA3 inh = inhibitors of human steroid receptor coactivator 3 (SRC3). inhibition, % at 3.6 µM. HEK293 GAL4-SRC3 luciferase reporter, luminescence. Q9Y6Q9. hit rate 0.17% among 360,000;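 active = inhibition above a per-campaign cutoff, the mean of all compounds plus 3 SD, cut at about 60% in these data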;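 also: 0% = DMSO-treated cells and 100% = gossypol-treated cells at 36 µM; higher means less SRC3-driven luciferase light from the GAL4 reporter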
Target sequence (Q9Y6Q9 whole entry, looked up, the tested form may be a part): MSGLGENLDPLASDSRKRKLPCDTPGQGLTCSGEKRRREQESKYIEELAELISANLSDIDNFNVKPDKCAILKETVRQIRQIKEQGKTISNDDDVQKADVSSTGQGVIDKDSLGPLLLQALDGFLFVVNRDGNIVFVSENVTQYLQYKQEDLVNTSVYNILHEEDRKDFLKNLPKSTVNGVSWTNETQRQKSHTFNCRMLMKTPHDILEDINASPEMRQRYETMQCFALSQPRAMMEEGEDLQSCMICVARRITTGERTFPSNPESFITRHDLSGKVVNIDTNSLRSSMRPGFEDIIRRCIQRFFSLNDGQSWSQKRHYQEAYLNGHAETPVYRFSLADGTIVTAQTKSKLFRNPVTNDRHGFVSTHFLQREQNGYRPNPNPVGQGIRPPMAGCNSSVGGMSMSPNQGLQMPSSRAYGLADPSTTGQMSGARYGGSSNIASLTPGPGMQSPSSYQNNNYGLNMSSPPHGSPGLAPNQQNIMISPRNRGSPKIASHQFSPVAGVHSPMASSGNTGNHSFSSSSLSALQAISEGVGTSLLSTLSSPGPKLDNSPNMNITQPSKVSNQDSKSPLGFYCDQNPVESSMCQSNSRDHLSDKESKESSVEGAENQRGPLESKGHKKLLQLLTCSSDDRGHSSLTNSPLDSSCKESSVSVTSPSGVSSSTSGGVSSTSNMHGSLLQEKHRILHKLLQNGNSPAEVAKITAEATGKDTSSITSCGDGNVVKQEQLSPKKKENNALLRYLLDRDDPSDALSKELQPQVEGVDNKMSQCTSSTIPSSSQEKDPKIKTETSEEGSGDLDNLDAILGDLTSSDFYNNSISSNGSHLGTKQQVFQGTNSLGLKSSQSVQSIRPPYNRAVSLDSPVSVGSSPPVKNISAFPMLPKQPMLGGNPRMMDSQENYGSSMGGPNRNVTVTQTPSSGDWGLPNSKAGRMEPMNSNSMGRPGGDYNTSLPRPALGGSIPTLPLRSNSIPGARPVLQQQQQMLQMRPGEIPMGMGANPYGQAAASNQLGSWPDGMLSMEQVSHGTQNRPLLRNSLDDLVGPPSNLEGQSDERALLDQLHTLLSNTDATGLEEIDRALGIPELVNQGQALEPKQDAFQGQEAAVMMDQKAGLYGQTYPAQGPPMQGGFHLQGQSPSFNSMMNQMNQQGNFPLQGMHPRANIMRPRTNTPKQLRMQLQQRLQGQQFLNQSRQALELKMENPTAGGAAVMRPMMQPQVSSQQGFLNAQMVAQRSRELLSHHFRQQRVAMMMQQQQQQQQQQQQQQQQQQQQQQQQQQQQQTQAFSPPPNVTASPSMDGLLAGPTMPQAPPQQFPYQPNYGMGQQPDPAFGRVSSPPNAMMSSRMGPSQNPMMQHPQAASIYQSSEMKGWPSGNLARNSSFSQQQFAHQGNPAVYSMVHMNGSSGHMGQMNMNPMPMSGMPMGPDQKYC
SRC2 inh = human SRC2 (NCOA2) inhibition; HEK293 GAL4-SRC2 luciferase reporter, luminescence; inhibition, % at 9 µM; hit rate 0.17% among 370,000; Q15596;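 active = inhibition above the mean inhibition of all tested compounds plus 3 SD, set per campaign, cut at about 52% in these data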;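 also: 0% = DMSO treated cells and 100% = cells given Gossypol at 36 µM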
An asterisk follows results filed as active; ? = inconclusive; / = not tested or not shown.

SMILES	LGR2 antag	NCOA1 inh	NR5A2 inv ag	NCOA3 inh	SRC2 inh
NCCc1nnc(SCc2c(Cl)cccc2Cl)o1	/	-5	-12	17	-26
CS(=O)c1nc(-c2ccc(Br)cc2)cc(-c2ccccc2)c1C#N (stereo unspecified)	97*	11	22	57	30
C=C1C(=O)C23C(O)C1CCC2C12CCCC(C)(COC(C)=O)C1C(O)C3(O)OC2 (stereo unspecified)	98*	77*	77*	74*	20
CC(C)C#Cc1ccc([C@H]2[C@H]3CN(C(=O)NC4CCCCC4)CC(=O)N3[C@H]2CO)cc1	0	/	/	/	/
Cc1cc(C)c(C)c(S(=O)(=O)N2CCN(c3ncnc4ccccc34)CC2)c1C	79*	5	-3	-12	-10
O=C(N/N=C/c1cc2c3c(c1O)CCCN3CCC2)c1ccccc1O	7	66*	63	68*	7
CCN(CC)c1ccc(C(=C2C=CC(=[N+](CC)CC)C=C2)c2ccc(N(CC)CC)cc2)cc1	/	67*	96*	79*	16
O=C(C[C@@H]1C[C@H]2c3cc(NC(=O)Nc4ccccc4)ccc3O[C@H]2[C@H](CO)O1)NCc1ccncc1	-10	/	/	/	/
O=C(Nc1ccc(CN2CCOCC2)cc1)c1cc2ccccn2n1	78*	-80	-80	-38	-5
CC(=O)c1ccc(N=Nc2ccc(C)cc2)cc1	73*	-87	-125	-25	-30
CC(C)(C)OC(=O)NCCCCCNC(=O)c1nc[nH]c1C(=O)NCc1ccc(CNC(=O)OC(C)(C)C)cc1	/	13	20	23	23
COc1ccc(S(=O)(=O)N2CCC3(CC2)CN(C(=O)c2cccnc2)[C@H](CO)c2c3c3ccc(OC)cc3n2C)cc1	5	/	/	/	/
COc1ccc(C(=O)Nc2cc(C)on2)c(OC)c1	-49	-126	-153	-113	-44
CC(C)NC(=O)NCC[C@H]1CC[C@@H](NS(=O)(=O)c2ccccc2)[C@H](CO)O1	5	/	/	/	/
COc1ccc(-c2[nH]ncc2-c2ccc3c(c2)OCCO3)c(O)c1	?	67*	39	65*	49
O=C(c1ccc2c(c1)OCO2)N1CC(=O)N2[C@H](CO)[C@@H](c3ccc(C#CCC4CCCC4)cc3)[C@H]2C1	9	/	/	/	/
Cc1ccc(C(=O)NCC#N)cc1	3	-8	-9	10	-7
C[C@H]1CN([C@@H](C)CO)C(=O)c2cccc(NC(=O)CCCCCC(=O)Nc3ccccc3N)c2O[C@H]1CN(C)Cc1ccc(C(F)(F)F)cc1	2	/	/	/	/
COc1cc(C=CC(=O)c2cc(OC)c(OC)c(OC)c2)cc(OC)c1OC	57*	51	51	64*	68*
COc1ccc2c3c(n(C)c2c1)[C@H](CO)N(C(=O)C1CCCC1)CC31CCN(Cc2cccc(F)c2)CC1	2	/	/	/	/
C[C@H](CO)N1C[C@H](C)[C@H](CN(C)C(=O)Nc2ccc(F)cc2)OCCCC[C@H](C)Oc2ccc(NC(=O)NC3CCCCC3)cc2C1=O	72*	/	/	/	/
O=C1CCCCC1Sc1nnc(-c2ccc3c(c2)OCO3)o1 (stereo unspecified)	/	43	9	45	57*
c1cnc2nc(-c3ccc4c(c3)OCO4)cn2c1	-2	-69	-91	-50	-71
OCC1OC(n2ccc3c2ncn2ncnc32)C(O)C1O (stereo unspecified)	-18	62*	65	53	37
O=C(O)[C@@H]1[C@@H](CO)[C@@H]2Cn3c(ccc(-c4cncnc4)c3=O)[C@@H]2N1C(=O)C1CCCC1	-9	/	/	/	/
SMILES	LGR2 antag	NCOA1 inh	NR5A2 inv ag	NCOA3 inh	SRC2 inh
O=C(N/N=C/c1ccccc1C(=O)O)c1ccc(COc2cccc3cccnc23)cc1	-1	-1	13	-8	-10
Cn1c(=O)c2cc(NC(=O)CCc3ccc(O)cc3)ccc2n1Cc1cccc(C(F)(F)F)c1	-3	44	74*	59	-4
Cc1cnc(NC(=O)c2ccc(OCC3CCCO3)cc2)s1 (stereo unspecified)	87*	-54	-94	-41	-3
CN1CCN(C(=O)C[C@H]2CC[C@@H]3[C@@H](COc4ccc(NC(=O)C5CCC5)cc4C(=O)N3C)O2)CC1	-1	/	/	/	/
O=C1c2cccc3c([N+](=O)[O-])ccc(c23)C(=O)N1Cc1cccnc1	103*	6	4	1	-8
COCCn1c(C)cc(C2=NNC(=NC3CC3)SC2)c1C	94*	89*	87*	91*	86*
CCN1[C@@H]2c3ccc(-c4ccccc4OC)c(=O)n3C[C@@H]2[C@@H](CO)[C@@H]1C(=O)NCCCN(C)C	-8	/	/	/	/
COc1ccccc1-c1ccc(OCCCN2CCC(C(O)(c3ccccc3)c3ccccc3)CC2)cc1	62*	/	/	/	4
COc1ccccc1C(=O)NCCC(=O)Nc1nc2ccccc2[nH]1	7	-8	17	-18	-17
COc1cc(C=CC(=O)c2ccccc2)cc(OC)c1OC	24	23	27	45	14
Cc1ccc(C(=O)/C=C2\NCCNC2=O)cc1	/	-149	-158	-95	-42
Nc1ccc(-c2nc3ccc(C(=O)O)cc3s2)cc1	102*	9	-7	33	34
COC(=O)CCCNC(=O)CCc1nnc(-c2ccc(-c3ccccc3)cc2)o1	-11	-10	-23	-14	57*
O=C(Nc1ccc(S(=O)(=O)N2CCCC2)cc1)c1ccc2c(=O)n3c(nc2c1)CCCCC3	9	-22	8	27	-7
CC(C)(C)OC(=O)NCCCCCNC(=O)c1nc[nH]c1C(=O)NCCCCCNC(=O)OC(C)(C)C	102*	32	34	52	34
COc1ccccc1C(=O)N(CCC1CCCN1C)c1nc2ccccc2s1 (stereo unspecified)	98*	54	52	63*	40
Cc1nc2cc(NC(=O)Nc3ccccc3Cl)ccc2n1C	51*	-85	-110	-53	-17
Cc1ccc(-c2csc(Nc3ccccn3)n2)cc1	81*	-64	-125	-44	-5
CCN1C/C(=C/c2cccc([N+](=O)[O-])c2)C(=O)/C(=C/c2cccc([N+](=O)[O-])c2)C1	84*	17	-11	12	21
O=C1NC[C@@H](c2ccccc2)OC(=O)[C@H](Cc2ccc(F)cc2)C/C=C\C[C@H]1CC(=O)N(CCO)Cc1ccccc1	-4	-3	-10	-3	22
COc1ccc(-n2c(C)cc(C3=NNC(=NC4CC4)SC3)c2C)cc1	-10	-45	-36	-53	-66
COCCCN=C1NN=C(c2cc(C)n(Cc3ccco3)c2C)CS1	-30	-133	-110	-87	-62
COc1ccc(C(NC(=O)c2c(F)c(F)c(F)c(F)c2F)c2ccccc2)cc1 (stereo unspecified)	67*	-9	11	8	16

Assay outcomes from PubChem BioAssay.
